The results in this text go back to PubChem BioAssay (NCI).

About 83,000 compounds went through this panel and 20% of them were active in at least one assay; those are over-represented in the sample as a whole.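 Step 1: grow cells in 96-well plates. Step 2: add test compound at a single concentration. Step 3: incubate 48 h. Step 4: record percent growth.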 The source made the active and inactive calls.

In this experiment the test system is OVCAR-8 ovarian. As to the kind of experiment: NCI-60 one-dose screen, 48 h (100 = growth as untreated, 0 = no growth, -100 = all killed). The conditions noted are these: 10 µM unless noted. The protocol: Growth inhibition of the OVCAR-8 human tumor cell line is measured as a screen for anti-cancer activity. Cells are grown in 96 well plates and exposed to the test compound for 48 hours. Compounds are tested at a single concentration, which is 10^-5 M for most compounds. The reported endpoint is percent growth (GI% or GIPRCNT), where numbers from 0 - 100% represent growth inhibition, and numbers from -100% - 0 represent cell death. For example, a value of 40 represents 60% growth inhibition. A value of 0 means no net growth occurred over the course of the experiment. A value of -40 indicates 40% of cells at the beginning of the experiment died by the end of the experiment. A value of -100 means all cells are dead at the end of the experiment.
NCI-60 Human Tumor Cell Lines Screen was performed using the standard one-dose NCI protocol, which is described in more detail at https://dtp.cancer.gov/discovery_development/nci-60/default.htm.
Compounds with GIPRCNT values below 10 were considered active. Activity score was based on GIPRCNT using the following formula: […]
Score is 0 for GIPRCNT values of 100 or above, 50 for GIPRCNT values of 0, and 100 for GIPRCNT values of -100.
Consider `C1=CC2(C=C1)OC21CCC2(C=CC3(C2)OC3C2CCCCC2)CC1` (stereo not given), for which the growth is 107% (inactive). In the case of `O=c1oc2ccc(Cl)cc2c(=O)n1-c1ccc(I)cc1F` it was 8.73% (active); in that of `Cn1nc(C(F)(F)F)c(-c2ccc(Cl)c(C(F)(F)F)c2)c1-c1ccc(OCc2ccc(Cl)cc2)cc1O`, 7.41% (active); in that of `COc1ccc(Cn2cc(Cn3c(=O)c(-c4nc5ccccc5[nH]4)cc4ccccc43)nn2)c(OC)c1OC`, 23.9% (inactive). The figure for `CC[C@]1(O)C[C@@H]2CN(CCc3c([nH]c4ccccc34)[C@@](C(=O)OC)(c3cc4c(cc3OC)N(C)[C@H]3[C@@](O)(C(=O)OC)[C@H](OC(C)=O)[C@]5(CC)C=CCN6CC[C@]43[C@@H]65)C2)C1` is 21.5% (inactive); for `COc1cccc2cc(N(C)c3nc(C)nc4ccsc34)ccc12` it is 6.47% (active); for `Cc1ccc2sc3c(NCCCNCCO)nc4ccccc4c3c(=O)c2c1` it is 22.4% (inactive).

In the case of `O=C(Nc1ccc(F)cc1F)c1cc(I)ccc1O`, the growth was 11.8% (inactive). In the case of `O=C(NC1CCCCC1)C(c1cccs1)N(CCc1ccccc1)C(=O)c1ccco1` (stereo not given) it was 88.2% (inactive); in that of `COc1cc2nc(-c3cnc(N(C)C)nc3)nc(NC3CCN(Cc4ccccc4)CC3)c2cc1OC`, -42.9% (active). In the case of `N#CC(C#N)=Cc1c(-c2ccccc2)[nH]c2ccccc12` it was 32.4% (inactive); in that of `CCOC(=O)c1ccc(N=Cc2sc(=O)[nH]c2O)cc1`, 92.1% (inactive); in that of `CCOc1ccc2c(c1)CN(Cc1ccc(Cl)cc1)CO2`, 34.1% (inactive). The figure for `COC(=O)/C(CCC=C(C)C)=C1\[C@@H](OC(C)=O)C[C@@]2(C)[C@H]1C[C@@H](O)[C@H]1[C@@]3(C)CC[C@H](NC(=O)c4cnccn4)[C@@H](C)[C@@H]3CC[C@@]12C` is 92.5% (inactive); for `O=C(/C=C/c1ccc(Cl)cc1)c1ccc(Nc2nc(NCCO)nc(Nc3ccc(Cl)cc3)n2)cc1` it is 70.8% (inactive). Turning to `Cc1ccccc1CNC(=O)C1CN(c2ccc(Cl)cc2)N(c2ccc(Cl)cc2)C1=O` (stereo not given), the growth was 87.9% (inactive).

For the molecule `CC1=C(C(=O)OCC2CCN(C(=O)OC(C)(C)C)CC2)[C@@H](c2cccc(C#N)c2)C2=C(CC(C)(C)CC2=O)N1`, the growth was 37.5% (inactive). Take `CCC1=C[C@]2(C3CC(=O)N(c4ccccc4)C3=O)CC(C(C)(C)C)C[C@@H]2[C@@H]2C(=O)N(c3ccccc3)C(=O)[C@H]12` (stereo not given in full): the growth was 85.5% (inactive). The figure for `COc1ccc(/C=C2\CCC/C(=C\c3ccc(OC)c(OC)c3)C2=O)cc1OC` is 2.04% (active); for `COc1cc(OC)cc(N2C(=O)N(Cc3ccc(C(C)(C)C)cc3)c3ccccc3S2(=O)=O)c1` it is 96% (inactive); for `Brc1ccc(Nc2nc3ccccc3nc2Nc2ccc(Br)cc2)cc1` it is -31.4% (active). In the case of `COC(=O)/C(CCC=C(C)C)=C1\[C@@H](OC(C)=O)C[C@@]2(C)[C@H]1C[C@@H](O)[C@H]1[C@@]3(C)CC[C@H](NCCCNCCCCNCCCN)[C@@H](C)[C@@H]3CC[C@@]12C` it was 54.6% (inactive); in that of `Cn1c(=O)n(C)c2cc(CNCCNc3ccnc4cc(Cl)ccc34)ccc21`, 66.6% (inactive); in that of `c1ccc2cc3c(Nc4ccc(N5CCOCC5)cc4)ccnc3cc2c1`, 94.3% (inactive). With `C=CCN1C(=O)/C(=c2\sc3n(c2=O)NC2C(N=3)N(CC)C(=O)N2CC)c2ccccc21` (stereo not given), the growth was 48.2% (inactive). In the case of `O=C(CCc1nnc2sc(-c3ccc(Cl)cc3Cl)nn12)c1nc2ncccc2[nH]1` it was 0.0907% (active); in that of `COc1cc2nc(NC3CCCC3)nc(NC3CCN(C(C)C)CC3)c2cc1OC`, 89.7% (inactive); in that of `O=C(Nc1ccc(N2CCNCC2)cc1)c1[nH]ncc1Nc1cc(C2CC2)ncn1`, 81.2% (inactive). The figure for `COc1cc(/C=C2\CCC/C(=C\c3cc(CN4CCOCC4)c(O)c(OC)c3)C2=O)cc(CN2CCOCC2)c1O` is 19% (inactive); for `Cc1cccc2c(=O)c3c(sc12)c(NCCN)nc1ccccc13` it is -25% (active).

Turning to `Clc1ccc(Oc2ccc(Nc3ncnc4onc(-c5ccccc5)c34)cc2)c(Cl)c1`, the growth is 97.7% (inactive). In the case of `COc1cc(C2CC(c3ccc(Nc4nc(NCCO)nc(N5CCOCC5)n4)cc3)=NN2c2cc(Cl)cc(Cl)c2)cc(OC)c1OC` (stereo not given), the growth is 48.8% (inactive). The figure for `COc1ccc(N2C(=O)CC(c3cc(OC)c(OC)c(OC)c3)C3C2=NC(=O)N3C)cc1` (stereo not given) is 102% (inactive); for `CC1=C(C(=O)OCC2CCN(C(=O)OC(C)(C)C)CC2)[C@H](c2cccc(C#N)c2)C2=C(CC(C)(C)CC2=O)N1` it is 46.9% (inactive). `O=C1NC(=O)C(=Cc2cn(Cc3cn(Cc4ccc(Cl)cc4Cl)nn3)c3ccccc23)C(=O)N1`: the growth is 83% (inactive).

Turning to `Nc1nc(Nc2cccc(F)c2)nc2ccccc12`, the growth was 55.9% (inactive).

On to `Cc1cc(Br)c(N)c(Br)c1`, for which the growth is 101% (inactive). In the case of `O=C(Nc1ccc(I)cc1F)c1cc(Br)ccc1O` it was 7.13% (active); in that of `Clc1ccc(-c2nnc(COc3ccc(C4=NNC(c5ccco5)C4)cc3)o2)cc1` (stereo not given), 96.6% (inactive); in that of `Cc1ccc(C(=O)c2oc3ccc4c(C)cc(=O)oc4c3c2C)cc1`, 8.23% (active).
